In experiment [1] the target is Luciferin 4-monooxygenase (Photinus pyralis) (UniProt P08659). In words: qHTS assay to identify small molecule inhibitors of firefly luciferase (AID 1224835). Note: nearly all actives have a fitted effect of over 25% in size. Note: potency is the fitted concentration of half-maximal effect. Put shortly:
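Quantitative HTS format; KM concentrations of both substrates. Purified P. pyralis FLuc activity quantified from luminescence images.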

Experiment [2] is described as follows: qHTS assay to identify small molecule antagonists of the constitutive androstane receptor (CAR) signaling pathway - cell viability counter screen (AID 1224837). Note: nearly all actives have a fitted effect of over 45% in size. Note: potency is the fitted concentration of half-maximal effect. Summed up:
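HepG2 cells stably expressing hCAR and a CYP2B6-2.2kb reporter were plated and pre-incubated 4 hr at 37 C/5% CO2, then given compounds at 15 concentrations plus 50 nM CITCO (final). After 23 hr, viability was read by CellTiter-Fluor fluorescence.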
(In general: In qHTS, concentration-response curves come from the screen itself.)

For experiment [3], the target named is Nuclear receptor subfamily 1 group I member 3 (Homo sapiens) (UniProt Q14994). In words: qHTS assay to identify small molecule antagonists of the constitutive androstane receptor (CAR) signaling pathway (AID 1224838). Note: nearly all actives have a fitted effect of over 40% in size. Note: potency is the fitted concentration of half-maximal effect. Summed up:
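HepG2 cells stably co-transfected with hCAR and a CYP2B6-2.2kb luciferase reporter were seeded 4 h before compound addition at 15 concentrations. Cells were stimulated with 50 nM CITCO (final) for 24 h at 37 C; luciferase luminescence was then read.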

Experiment [4] has the same target. In words: qHTS assay to identify small molecule agonists of the constitutive androstane receptor (CAR) signaling pathway (AID 1224839).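 Note: HepG2 cells stably carrying human CAR and a CYP2B6 luciferase reporter; nearly all actives have a fitted effect of over 15% in size.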 Put shortly: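 HepG2-CYP2B6-hCAR cells, 2500/well, 4 h pre-incubation; compounds 15 conc.; PK11195 0.75 uM final; 24 h, 37 C/5% CO2; ONE-Glo luciferase read.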
Experiment [5] in a line: qHTS assay to identify small molecule agonists of the hypoxia (HIF-1) signaling pathway - cell viability counter screen (AID 1224844; calls by dose curve; note: nearly all actives have a fitted effect of over 50% in size; note: potency is the fitted concentration of half-maximal effect). Put shortly:
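HRE-bla ME-180 cells in medium with 0.5% dialyzed FBS were preincubated 5 hrs at 37C, exposed to compounds for 17 hrs, then viability was read as CellTiter-Glo luminescence after 30 min at room temperature, in the reporter wells.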

Experiment [6] can be described thus: qHTS assay to identify small molecule agonists of H2AX - cell viability counter screen (AID 1224847; calls by dose curve; note: nearly all actives have a fitted effect of over 30% in size; note: potency is the fitted concentration of half-maximal effect). Put shortly:
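Cells plated first: CHO-K1, 1000 per well in 10% FBS medium, incubated overnight at 37C. Then 15-point compound titration added (final DMSO 0.76%) for 3 hr. Finally CellTiter-Glo added and luminescence read.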

Experiment [7] in a line: qHTS RealTime-Glo MT Cell Viability Assay in HepG2 cells - 24 hour (AID 1224867). Note: nearly all actives have a fitted effect of over 50% in size. Note: potency is the fitted concentration of half-maximal effect. Put shortly: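 Tox21 10K library screened in qHTS format on HepG2 cells carrying RealTime-Glo reagents. Compounds were added after a 5 h preincubation, and the luminescent signal from continuous culture was measured repeatedly during 40 h treatment.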
Experiment [8] can be described thus: qHTS RealTime-Glo MT Cell Viability Assay in HEK293 cells - 32 hour (AID 1224868). Note: nearly all actives have a fitted effect of over 50% in size. Note: potency is the fitted concentration of half-maximal effect. Summed up: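 Luminescence generated by NanoLuc from substrate produced by living HEK293 cells served as the viability signal. Each value reflects the reading at its stated time point during continuous 40 h compound exposure at 37 C.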
The nature of experiment [9]: A CellTox Green Cytotoxicity Assay to monitor cytotoxicity in HEK293 cells - 0 hour (AID 1224869). Note: nearly all actives have a fitted effect of over 50% in size. Note: potency is the fitted concentration of half-maximal effect. Summed up: (§1)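 HEK293 cells premixed with CellTox Green dye were seeded at 600 cells/well and left 5 h at 37 C/5% CO2 before pin transfer of 23 nL compound in DMSO. Fluorescence from dye bound to dead-cell DNA was read during 40 h treatment.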
Experiment [10] is described as follows: qHTS RealTime-Glo MT Cell Viability Assay in HepG2 cells - 40 hour (AID 1224870). Note: nearly all actives have a fitted effect of over 50% in size. Note: potency is the fitted concentration of half-maximal effect. Put shortly: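 HepG2 cells mixed with RealTime-Glo MT reagents (NanoLuc plus cell-permeant prosubstrate) were seeded at 600 cells/well, incubated 5 h at 37 C/5% CO2, then pinned with compounds in DMSO; nonlytic luminescence tracked viability during 40 h treatment.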
Experiment [11] is described as follows: qHTS assay to identify small molecule agonists of the constitutive androstane receptor (CAR) signaling pathway - cell viability counter screen (AID 1224836). Note: nearly all actives have a fitted effect of over 45% in size. Note: potency is the fitted concentration of half-maximal effect. Put shortly:
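HepG2-CYP2B6-hCAR, 2500 cells/well, 4 h pre-incubation; cpd 15 conc + PK11195 0.75 uM final; 23 h, 37 C/5% CO2; CellTiter-Fluor, fluorescence.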

The nature of experiment [12]: qHTS assay to identify small molecule antagonists of the estrogen related receptor signaling pathway with the pleiotropic PPARgamma coactivator (PGC) from Tox21 10K library - cell viability counter screen (AID 1224840; active = well fitted cell-killing curve with a large enough effect in the repeat runs, not every such curve was filed as active; note: nearly all actives have a fitted effect of over 40% in size; note: potency is the fitted concentration of half-maximal effect). Put shortly: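 PGC/ERR cells were seeded at 2,000 cells/well and left 6 hours at 37 C/5% CO2 before pin-tool addition of compounds in DMSO. After 17.5 hours at 37 C, CellTiter-Fluor was added and fluorescence read 30 minutes later.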

For experiment [13], the target named is Thyrotropin receptor (Homo sapiens) (UniProt P16473). In words: qHTS assay to identify small molecule agonists of the thyroid stimulating hormone receptor (TSHR) signaling pathway (AID 1224843; calls by dose curve; note: nearly all actives have a fitted effect of over 45% in size; note: potency is the fitted concentration of half-maximal effect). Summed up: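 Cell line HEK293 with TSHR; density 800/well. Exposure 30 min RT. Readout HTRF cAMP (cAMP-d2/anti-cAMP-cryptate), 1 h RT before reading.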
Chain of Thyrotropin receptor (Homo sapiens) (P16473 whole entry, looked up): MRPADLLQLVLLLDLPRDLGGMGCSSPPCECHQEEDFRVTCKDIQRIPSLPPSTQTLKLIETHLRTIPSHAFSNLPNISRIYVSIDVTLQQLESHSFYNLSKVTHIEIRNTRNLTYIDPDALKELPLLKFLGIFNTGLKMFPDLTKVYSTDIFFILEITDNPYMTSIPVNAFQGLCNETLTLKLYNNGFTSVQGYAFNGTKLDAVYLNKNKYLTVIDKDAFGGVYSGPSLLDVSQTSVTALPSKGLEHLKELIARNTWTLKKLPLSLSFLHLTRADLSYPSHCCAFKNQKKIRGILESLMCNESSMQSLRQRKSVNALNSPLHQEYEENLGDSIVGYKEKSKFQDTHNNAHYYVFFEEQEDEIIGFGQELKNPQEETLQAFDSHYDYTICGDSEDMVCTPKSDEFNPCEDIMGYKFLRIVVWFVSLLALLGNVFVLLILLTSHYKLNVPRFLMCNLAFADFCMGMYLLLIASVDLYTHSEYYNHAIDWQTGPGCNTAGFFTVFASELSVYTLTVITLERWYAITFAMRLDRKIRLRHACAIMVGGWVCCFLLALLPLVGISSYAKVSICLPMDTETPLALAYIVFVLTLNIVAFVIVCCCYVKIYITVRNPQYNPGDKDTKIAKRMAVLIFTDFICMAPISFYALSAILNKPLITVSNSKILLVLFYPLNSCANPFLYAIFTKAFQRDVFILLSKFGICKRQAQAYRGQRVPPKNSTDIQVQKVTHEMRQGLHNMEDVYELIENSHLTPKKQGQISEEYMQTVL
A short description of experiment [14]: qHTS assay to identify small molecule agonists of H2AX (AID 1224845; active = well fitted activation curve with a large enough effect in the signal ratio in the repeat runs, not every such curve was filed as active; the % refers to the signal ratio). Put shortly: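 Wild-type CHO-K1 cells plated overnight, then exposed 3 hr at 37C to compounds at 15 concentrations (0.76% DMSO). Lysed, then HTRF anti-pH2AX(S139)-cryptate/anti-H2AX-d2 detection after 24 hr at room temperature; emissions 665 and 620 nm.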
The nature of experiment [15]: qHTS assay to identify small molecule agonists of the hypoxia (HIF-1) signaling pathway (AID 1224846; active = well fitted activation curve with a large enough effect in the signal ratio in the repeat runs, not every such curve was filed as active; the % refers to the signal ratio). Put shortly: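 HRE-bla ME-180 cells (beta-lactamase reporter under hypoxia response element) were plated at 2,000 cells/well in medium with 0.5% dialyzed FBS, rested 5 hrs, then given compounds in DMSO for 17 hrs at 37C, 5% CO2. Reporter induction was read with CCF4-AM FRET substrate.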

Experiment [16] is described as follows: qHTS assay to identify small molecule antagonists of the estrogen related receptor signaling pathway with the pleiotropic PPARgamma coactivator (PGC) from Tox21 10K library (AID 1224841; call rule not given here; note: potency is the fitted concentration of half-maximal effect). Put shortly: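 PGC/ERR reporter cells were seeded at 2,000 cells/well and held 6 hours at 37 C/5% CO2 before pin-tool addition of compounds in DMSO. After 18 hours at 37 C, One-Glo was added and luminescence read after 30 minutes at room temperature.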

Experiment [17] is described as follows: qHTS assay to identify small molecule agonists of the estrogen related receptor signaling pathway with the pleiotropic PPARgamma coactivator (PGC) from Tox21 10K library (AID 1224842). Note: nearly all actives have a fitted effect of over 15% in size. Summed up:
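PGC/ERR reporter cells (NTP line) were seeded 2,000 per well, rested 6 h at 37 C/5% CO2, then pin-dosed with compounds in DMSO for 18 h at 37 C; luciferase read by One-Glo luminescence after 30 min at room temperature.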

Experiment [18] in a line: qHTS assay to identify small molecule antagonists of the estrogen related receptor (ERR) signaling pathway from Tox21 library (AID 1224848). Note: nearly all actives have a fitted effect of over 50% in size. Note: potency is the fitted concentration of half-maximal effect. Put shortly: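 Screening used an ERR reporter line supplied by NTP, exposed for 18 h at 37 C to library compounds delivered in DMSO. Signal was luciferase luminescence developed with ONE-Glo at room temperature for 30 min.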
The nature of experiment [19]: qHTS assay to identify small molecule agonists of the estrogen related receptor (ERR) signaling pathway from Tox21 library (AID 1224849; calls by dose curve; note: nearly all actives have a fitted effect of over 15% in size). As to conditions: ERR reporter cell line, ONE-Glo luciferase, 18 h. Summed up:
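ERR reporter cell line (NTP) seeded, rested 6 h at 37 C/5% CO2, then pinned with Tox21 compounds in DMSO. After 18 h at 37 C, ONE-Glo luciferase luminescence was read following 30 min at room temperature.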

Experiment [20] can be described thus: A CellTox Green Cytotoxicity Assay to monitor cytotoxicity in HEK293 cells - 40 hour (AID 1224871). Note: nearly all actives have a fitted effect of over 45% in size. Note: potency is the fitted concentration of half-maximal effect. Summed up: as §1

Several values for one entry are separate records, joined by “and”; a condition that tells them apart may be missing. Equal values may be shown once. A number with no mark means an inactive call. Results filed as inconclusive are left out. Activity calls are given as the source filed them. Unless noted, calls come from the whole dose curve; as a rule, active = well fitted curve in the direction sought with a large enough effect in the repeat runs; inconclusive = weak or mixed curves; inactive = no such curve, though single readings can be large; an effect the other way counts as inactive or inconclusive.
% is set by controls: 0 for no effect and ±100 for the full control effect.

Chain of Luciferin 4-monooxygenase (Photinus pyralis) (P08659 whole entry, looked up): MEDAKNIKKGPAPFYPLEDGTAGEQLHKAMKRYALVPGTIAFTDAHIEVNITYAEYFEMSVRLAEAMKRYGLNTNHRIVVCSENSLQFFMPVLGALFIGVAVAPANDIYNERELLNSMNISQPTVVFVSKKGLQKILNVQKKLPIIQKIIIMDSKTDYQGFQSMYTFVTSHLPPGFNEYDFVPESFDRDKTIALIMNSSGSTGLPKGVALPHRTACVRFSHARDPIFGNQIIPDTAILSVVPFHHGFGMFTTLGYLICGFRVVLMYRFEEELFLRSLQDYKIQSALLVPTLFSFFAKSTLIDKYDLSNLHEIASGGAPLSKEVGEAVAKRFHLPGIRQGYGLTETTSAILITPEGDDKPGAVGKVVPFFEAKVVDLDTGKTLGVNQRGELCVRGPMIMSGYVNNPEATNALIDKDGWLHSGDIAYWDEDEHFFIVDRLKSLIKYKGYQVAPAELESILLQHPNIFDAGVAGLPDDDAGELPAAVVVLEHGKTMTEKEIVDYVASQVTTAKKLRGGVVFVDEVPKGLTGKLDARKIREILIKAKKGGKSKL
Chain of Nuclear receptor subfamily 1 group I member 3 (Homo sapiens) (Q14994 whole entry, looked up): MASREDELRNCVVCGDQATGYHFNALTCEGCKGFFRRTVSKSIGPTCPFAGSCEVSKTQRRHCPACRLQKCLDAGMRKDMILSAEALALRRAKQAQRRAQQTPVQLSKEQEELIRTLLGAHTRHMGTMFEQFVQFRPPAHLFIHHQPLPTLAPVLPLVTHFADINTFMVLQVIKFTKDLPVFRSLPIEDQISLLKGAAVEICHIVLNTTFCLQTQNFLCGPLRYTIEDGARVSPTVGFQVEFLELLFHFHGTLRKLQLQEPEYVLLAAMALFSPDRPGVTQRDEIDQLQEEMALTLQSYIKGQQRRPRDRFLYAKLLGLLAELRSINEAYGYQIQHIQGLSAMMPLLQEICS

As for `O=C1OC2(c3ccccc31)c1cc(Br)c(O)c(Br)c1Oc1c2cc(Br)c(O)c1Br`, the Potency is 28.7 µM (active) and 36.6 µM (active) in [1]; 7.81 µM (active) and 25 µM (active) in experiment [2]; 11.1 µM (active) and 17.9 µM (active) and 23.9 µM (active) in [9]. Besides, the Potency result in experiment [3], in experiment [4], in [5], in [6], in [7] and in experiment [8] was “inactive” each time. Besides, the Potency result in [10] was “inactive”.
`CCCCCCCCCCCC[N+](C)(C)Cc1ccccc1`: the Potency result in experiment [1], in experiment [4], in experiment [14] and in [9] was “inactive” each time. Besides, the Potency in experiment [11] was 47.6 µM (active) and 59.2 µM (active) and 29.8 µM (active); in [2], 47.6 µM (active) and 23.7 µM (active); in [3], 83.6 µM (active) and 29.8 µM (active); in [12], 60 µM (active) and 41.9 µM (active); in experiment [13], 30 µM (active) and 37.4 µM (active); in [5], 53.9 µM (active). Moreover, the Potency was 12.1 µM (active) and 21.2 µM (active) and 8.49 µM (active) in experiment [7]; 3.4 µM (active) and 2.99 µM (active) and 2.13 µM (active) in experiment [8]; 8.54 µM (active) and 16.8 µM (active) and 6.74 µM (active) in experiment [10].
Regarding `NC(CO)(CO)CO`, the Potency result in experiment [1], in [11], in experiment [2], in experiment [3], in [4] and in [12] was “inactive” throughout. Moreover, the Potency result in [13], in experiment [14], in [7], in experiment [9] and in experiment [10] was “inactive” each time. The molecule was called inactive in [15].
Take `O=c1[nH]cnc2c1ncn2[C@H]1CC[C@@H](CO)O1`: the Potency entry in experiment [1], in experiment [11], in experiment [2], in experiment [3], in [4] and in [12] was “inactive” throughout. Besides, the Potency result in experiment [16], in experiment [17], in experiment [13], in experiment [14], in experiment [18] and in [7] was “inactive” each time. Moreover, the Potency result in [8], in experiment [9] and in experiment [10] was “inactive” in each case. Further, the outcome in experiment [15] was inactive. Moreover, the activity change, positive = activation was 4.94% in experiment [19] (at 42.5 µM (top of the series)); 7.43% and 1.63% in experiment [19] (at 92.4 µM (top of the series)).
As for `CCCCC(CC)C(=O)O` (stereo unspecified), the Potency result in experiment [1], in experiment [11], in [2], in experiment [12], in [13] and in experiment [14] was “inactive” throughout. Further, the Potency result in [6], in experiment [7], in [8], in experiment [9], in experiment [10] and in [20] was “inactive” each time. Further, in [15], the molecule was called inactive.
As for `CN(C)C(=S)SC(=S)N(C)C`, the Potency in experiment [1] is 25.8 µM (active) and 11.2 µM (active) and 12.3 µM (active); in experiment [11], 2.22 µM (active) and 1.72 µM (active) and 3.76 µM (active); in [2] it was 1.57 µM (active) and 1.72 µM (active) and 2.37 µM (active); in experiment [3], 1.25 µM (active) and 1.54 µM (active) and 2.37 µM (active); in [12], 1.25 µM (active) and 1.37 µM (active) and 1.68 µM (active); in experiment [16], 1.25 µM (active) and 1.22 µM (active) and 2.37 µM (active). Moreover, the Potency in [5] was 2 µM (active) and 1.23 µM (active); in experiment [6] it was 92.1 µM (active) and 31.8 µM (active); in [18], 886 nM (active) and 1.09 µM (active) and 1.19 µM (active); in [7], 1.74 µM (active) and 2.68 µM (active); in experiment [10] it was 1.38 µM (active) and 3.01 µM (active); in [20] it was 1.59 µM (active) and 3.09 µM (active) and 3.79 µM (active). For the same molecule, the Potency result in experiment [4], in [17], in experiment [13] and in experiment [9] was “inactive” throughout. Moreover, the activity change, positive = activation was -68.6% in experiment [19] (at 42.5 µM (top of the series)); -79.6% and -76.2% in experiment [19] (at 92.4 µM (top of the series)).
On to `CC1(C)S[C@@H]2[C@H](NC(=O)[C@H](N)c3ccccc3)C(=O)N2[C@H]1C(=O)O`, for which the Potency entry in experiment [1], in experiment [11], in experiment [2], in [12], in experiment [13] and in [14] was “inactive” each time. In addition, the Potency entry in [9] is “inactive”.
